Where “and” joins values, the source holds several entries; their conditions need not be identical. Equal entries are not always repeated. Results filed as inconclusive are left out. Entries that show only a call come without a potency. Some structures have more than one record in an assay (separate samples or runs), and their calls can disagree. Calls of active or inactive are those of the source. Calls follow the shape of the dose curve; as a rule, active = well fitted curve in the direction sought with a large enough effect in the repeat runs; inconclusive = weak or mixed curves; inactive = no such curve, though single readings can be large; an effect the other way counts as inactive or inconclusive.
Experiments:
[1] = A CellTox Green Cytotoxicity Assay to monitor cytotoxicity in HEK293 cells - 40 hour (AID 1224871); also: nearly all actives have a fitted effect of over 45% in size; also: potency is read from the fitted curve at half-maximal effect
Summary of the method: (§1)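 Seeding of HEK293 cells together with cytotoxicity dye preceded a 5 h incubation at 37 C/5% CO2. Test compounds in DMSO were then added and fluorescence monitored across 40 h.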

[2] = qHTS RealTime-Glo MT Cell Viability Assay in HepG2 cells - 8 hour (AID 1224873); also: nearly all actives have a fitted effect of over 55% in size; also: potency is read from the fitted curve at half-maximal effect
Summary of the method: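 HepG2 cells (600/well) mixed with RealTime-Glo MT reagent, settled 5 h at 37 C/5% CO2 before compound addition. Nonlytic NanoLuc luminescence from viable-cell prosubstrate reduction read repeatedly during 40 h treatment at 37 C.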

[3] = A CellTox Green Cytotoxicity Assay to monitor cytotoxicity in HEK293 cells - 24 hour (AID 1224875); also: nearly all actives have a fitted effect of over 45% in size; also: potency is read from the fitted curve at half-maximal effect
Summary of the method: as §1

[4] = A CellTox Green Cytotoxicity Assay to monitor cytotoxicity in HepG2 cells - 16 hour (AID 1224876); also: nearly all actives have a fitted effect of over 45% in size; also: potency is read from the fitted curve at half-maximal effect
Summary of the method: (§2)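 Nonlytic assay: viable cells exclude the dye, so fluorescence scales with cell death. HepG2 at 600 cells/well, compounds added after 5 h, signal read across 40 h.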

[5] = qHTS RealTime-Glo MT Cell Viability Assay in HepG2 cells - 32 hour (AID 1224877); also: nearly all actives have a fitted effect of over 55% in size; also: potency is read from the fitted curve at half-maximal effect
Summary of the method: (§3)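 Real-time, nonlytic viability: 600 HepG2 cells/well mixed with NanoLuc enzyme plus prosubstrate; 5 h settle, compound (DMSO) added by pintool; luminescence monitored over 40 h at 37 C.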

[6] = A CellTox Green Cytotoxicity Assay to monitor cytotoxicity in HepG2 cells - 24 hour (AID 1224878); also: nearly all actives have a fitted effect of over 45% in size; also: potency is read from the fitted curve at half-maximal effect
Summary of the method: as §2

[7] = A CellTox Green Cytotoxicity Assay to monitor cytotoxicity in HepG2 cells - 40 hour (AID 1224879); also: nearly all actives have a fitted effect of over 40% in size; also: potency is read from the fitted curve at half-maximal effect
Summary of the method: as §2

[8] = qHTS RealTime-Glo MT Cell Viability Assay in HEK293 cells - 0 hour (AID 1224880)
Summary of the method: (§4)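 Tox21 screen in HEK293 using RealTime-Glo MT chemistry, with cells and reagent co-dispensed. Luminescence proportional to viable cell number was captured at intervals during 40 h compound exposure at 37 C.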

[9] = A CellTox Green Cytotoxicity Assay to monitor cytotoxicity in HEK293 cells - 32 hour (AID 1224881); also: nearly all actives have a fitted effect of over 40% in size; also: potency is read from the fitted curve at half-maximal effect
Summary of the method: as §1

[10] = A CellTox Green Cytotoxicity Assay to monitor cytotoxicity in HepG2 cells - 0 hour (AID 1224882); also: nearly all actives have a fitted effect of over 35% in size
Summary of the method: as §2

[11] = A CellTox Green Cytotoxicity Assay to monitor cytotoxicity in HepG2 cells - 32 hour (AID 1224883); also: nearly all actives have a fitted effect of over 50% in size; also: potency is read from the fitted curve at half-maximal effect
Summary of the method: as §2

[12] = A CellTox Green Cytotoxicity Assay to monitor cytotoxicity in HEK293 cells - 8 hour (AID 1224884); also: nearly all actives have a fitted effect of over 35% in size; also: potency is read from the fitted curve at half-maximal effect
Summary of the method: as §1

[13] = qHTS RealTime-Glo MT Cell Viability Assay in HepG2 cells - 16 hour (AID 1224885); also: nearly all actives have a fitted effect of over 50% in size
Summary of the method: as §3

[14] = qHTS RealTime-Glo MT Cell Viability Assay in HEK293 cells - 8 hour (AID 1224887); also: nearly all actives have a fitted effect of over 50% in size; also: potency is read from the fitted curve at half-maximal effect
Summary of the method: as §4

[15] = A CellTox Green Cytotoxicity Assay to monitor cytotoxicity in HEK293 cells - 16 hour (AID 1224888); also: nearly all actives have a fitted effect of over 35% in size; also: potency is read from the fitted curve at half-maximal effect
Summary of the method: as §1

[16] = qHTS RealTime-Glo MT Cell Viability Assay in HepG2 cells - 0 hour (AID 1224889); also: nearly all actives have a fitted effect of over 50% in size
Summary of the method: as §3

[17] = A CellTox Green Cytotoxicity Assay to monitor cytotoxicity in HepG2 cells - 8 hour (AID 1224890); also: nearly all actives have a fitted effect of over 45% in size; also: potency is read from the fitted curve at half-maximal effect
Summary of the method: as §2

[18] = qHTS RealTime-Glo MT Cell Viability Assay in HEK293 cells - 16 hour (AID 1224872); also: nearly all actives have a fitted effect of over 50% in size; also: potency is read from the fitted curve at half-maximal effect
Summary of the method: (§5)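 Cells + reagent dispensed (600 cells/well, HEK293) → 5 h at 37 C/5% CO2 → 23 nL compound in DMSO pinned → 40 h at 37 C → luminescence read at 0, 8, 16, 24, 32, 40 h.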

[19] = qHTS RealTime-Glo MT Cell Viability Assay in HEK293 cells - 40 hour (AID 1224874); details: RealTime-Glo luminescence; max response: stronger effect = lower value; also: nearly all actives have a fitted effect of over 50% in size; also: potency is read from the fitted curve at half-maximal effect
Summary of the method: as §4

[20] = qHTS RealTime-Glo MT Cell Viability Assay in HEK293 cells - 24 hour (AID 1224886); also: nearly all actives have a fitted effect of over 50% in size; also: potency is read from the fitted curve at half-maximal effect
Summary of the method: as §5

Cc1[nH]nc2c1N=C(c1ccccc1Cl)c1cc([N+](=O)[O-])ccc1N2
Potency [1]: inactive
Potency [2]: inactive
Potency [3]: inactive
Potency [4]: inactive
Potency [5]: inactive
Potency [6]: inactive
Potency [7]: inactive
Potency [8]: inactive
Potency [9]: inactive
Potency [10]: inactive
Potency [11]: inactive
Potency [12]: inactive
Potency [13]: inactive
Potency [14]: inactive
Potency [15]: inactive
Potency [16]: inactive
Potency [17]: inactive

Clc1ccc2cc3ccccc3cc2c1
Potency [1]: inactive
Potency [2]: inactive
Potency [3]: inactive
Potency [4]: inactive
Potency [5]: inactive
Potency [6]: inactive
Potency [9]: inactive
Potency [10]: inactive
Potency [12]: inactive
Potency [13]: inactive
Potency [15]: inactive
Potency [16]: inactive
Potency [17]: inactive

NNc1nc(-c2ccccc2)cs1
Potency [1]: inactive
Potency [3]: inactive
Potency [4]: inactive
Potency [5]: inactive
Potency [6]: inactive
Potency [7]: inactive
Potency [8]: inactive
Potency [9]: inactive
Potency [10]: inactive
Potency [11]: inactive
Potency [12]: inactive
Potency [13]: inactive
Potency [15]: inactive
Potency [16]: inactive
Potency [17]: inactive

O=c1[nH]sc2cc(Cl)ccc12
Potency [1]: inactive
Potency [3]: inactive
Potency [8]: inactive
Potency [9]: inactive
Potency [10]: inactive
Potency [14]: inactive
Potency [15]: inactive
Potency [16]: inactive

CCCCCOC(=O)CCCC
Potency [18]: inactive
Potency [2]: inactive
max response [19]: -0.909% (inactive)
Potency [3]: inactive
Potency [4]: inactive
Potency [5]: inactive
Potency [6]: inactive
Potency [7]: inactive
Potency [8]: inactive
Potency [9]: inactive
Potency [10]: inactive
Potency [11]: inactive
Potency [12]: inactive
Potency [13]: inactive
Potency [20]: inactive
Potency [14]: inactive
Potency [15]: inactive
Potency [16]: inactive
Potency [17]: inactive

CCOc1ccc2nc3cc(N)ccc3c(N)c2c1
Potency [1]: 21.3 µM (active)
Potency [2]: inactive
Potency [19]: 13.4 µM (active)
Potency [4]: inactive
Potency [5]: 8.49 µM (active)
Potency [6]: 23.9 µM (active)
Potency [7]: 6.01 µM (active)
Potency [8]: inactive
Potency [10]: inactive
Potency [11]: 16.9 µM (active)
Potency [12]: inactive
Potency [14]: inactive
Potency [15]: inactive
Potency [16]: inactive
Potency [17]: inactive

Cc1[nH]cnc1C[C@H]1CCc2c(C)c3ccccc3n2C1=O
Potency [1]: 47.8 µM (active)
Potency [3]: 47.8 µM (active)
Potency [4]: 38 µM (active)
Potency [5]: 42.6 µM (active)
Potency [6]: 38 µM (active)
Potency [7]: 33.8 µM (active)
Potency [8]: inactive
Potency [9]: 47.8 µM (active)
Potency [10]: inactive
Potency [11]: 38 µM (active)
Potency [20]: 33.8 µM (active)
Potency [15]: inactive
Potency [16]: inactive

c1ccc(CSCc2ccccc2)cc1
Potency [18]: inactive
Potency [2]: inactive
max response [19]: -5.29% (inactive)
Potency [3]: inactive
Potency [4]: inactive
Potency [5]: inactive
Potency [6]: inactive
Potency [7]: inactive
Potency [9]: inactive
Potency [10]: inactive
Potency [11]: inactive
Potency [12]: inactive
Potency [13]: inactive
Potency [14]: inactive
Potency [15]: inactive
Potency [16]: inactive
Potency [17]: inactive

O=C(Nc1cccc([N+](=O)[O-])c1)c1cc2ccccc2cc1O
Potency [1]: inactive
Potency [2]: inactive
Potency [3]: inactive
Potency [4]: inactive
Potency [5]: inactive
Potency [6]: inactive
Potency [7]: inactive
Potency [8]: inactive
Potency [9]: inactive
Potency [10]: inactive
Potency [11]: inactive
Potency [12]: inactive
Potency [14]: inactive
Potency [15]: inactive
Potency [16]: inactive
Potency [17]: inactive

COc1ccc(-c2ccc3cc(C(=O)O)ccc3c2)cc1C12CC3CC(CC(C3)C1)C2
Potency [1]: inactive
Potency [19]: 4.77 µM (active)
Potency [3]: inactive
Potency [6]: 23.9 µM (active)
Potency [7]: 19 µM (active)
Potency [8]: inactive
Potency [9]: inactive
Potency [11]: 21.3 µM (active)
Potency [12]: inactive
Potency [14]: inactive
Potency [15]: inactive
Potency [16]: inactive

CCCCCCCCCCCCCCCCCC[N+](C)(C)Cc1ccccc1
Potency [18]: 17.5 µM (active)
Potency [2]: 49.5 µM (active)
Potency [19]: 1.75 µM (active)
Potency [3]: 24.8 µM (active)
Potency [4]: 44.1 µM (active)
Potency [5]: 35 µM (active)
Potency [6]: 24.8 µM (active)
Potency [7]: 19.7 µM (active)
Potency [8]: inactive
Potency [9]: 24.8 µM (active)
Potency [10]: inactive
Potency [11]: 22.1 µM (active)
Potency [12]: 19.7 µM (active)
Potency [14]: 24.8 µM (active)
Potency [15]: 22.1 µM (active)
Potency [17]: 55.5 µM (active)

O=c1cc(-c2ccc(O)cc2)oc2cc(O)cc(O)c12
Potency [1]: inactive and 43.6 µM (active)
Potency [2]: inactive
Potency [3]: inactive
Potency [4]: inactive and 27.5 µM (active)
Potency [5]: inactive
Potency [6]: inactive and 34.7 µM (active)
Potency [7]: 38.9 µM (active)
Potency [8]: inactive
Potency [9]: inactive
Potency [10]: inactive
Potency [11]: inactive and 38.9 µM (active)
Potency [12]: inactive
Potency [13]: inactive
Potency [14]: inactive
Potency [15]: inactive
Potency [16]: inactive
Potency [17]: inactive and 38.9 µM (active)

Cc1ccc(-n2nc(C(C)(C)C)cc2NC(=O)Nc2ccc(OCCN3CCOCC3)c3ccccc23)cc1
Potency [1]: inactive
Potency [2]: inactive
Potency [3]: inactive
Potency [4]: inactive
Potency [5]: inactive
Potency [6]: inactive
Potency [7]: inactive
Potency [8]: inactive
Potency [9]: inactive
Potency [10]: inactive
Potency [11]: inactive
Potency [12]: inactive
Potency [15]: inactive
Potency [16]: inactive
Potency [17]: inactive

Nc1c(Cl)cc(Cl)cc1Cl
Potency [18]: inactive
Potency [2]: inactive
max response [19]: -15.4% (inactive)
Potency [4]: inactive
Potency [5]: inactive
Potency [6]: inactive
Potency [8]: inactive
Potency [10]: inactive
Potency [12]: 21.6 µM (active)
Potency [13]: inactive
Potency [20]: inactive
Potency [15]: 21.6 µM (active)
Potency [16]: inactive
Potency [17]: inactive

Source: PubChem BioAssay (Tox21)
